The text below walks through data of PubChem BioAssay (EPA / NIEHS).

The source made the active and inactive calls. How the source made its calls: active means hit-call score of the fitted dose curve at least 0.9, where 1 is the maximum; inactive means score below 0.9.

The experiment can be described thus: ATG_E_Box_CIS: Attagene CIS-FACTORIAL HepG2 Assay for human Enhancer Box (E-box) (AID 2282936). Conditions: HepG2 E-box cis-reporter transcription, actives raise or lower the signal. The gist of the method:
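Cells: HepG2 (human liver), transient MRTU transfection. Exposure 24 h. RNA → oligo(dT) RT → PCR → 6-FAM label → HpaI → CE. Activity fitted both directions relative to DMSO.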
Consider `CCC(Cc1c(I)cc(I)c(N)c1I)C(=O)O` (stereo not drawn), for which the result was inactive.
The same measure, in the same setting: the result for `C=C(C)CCCC` reads “inactive”.
With `OCC(F)(F)C(F)(F)C(F)(F)C(F)(F)C(F)(F)C(F)(F)CO`, the result was inactive.
On the same count and under the same terms, the entry for `C[C@]12CC[C@H]3C(=CCc4cc(O)ccc43)[C@@H]1CCC2=O` is “inactive”; for `Oc1ccc(C2(c3ccc(O)c(C4CCCCC4)c3)CCCCC2)cc1C1CCCCC1` it is “inactive”; for `O=C(O)CCC(F)(F)C(F)(F)C(F)(F)C(F)(F)C(F)(F)C(F)(F)C(F)(F)F` it is “inactive”.
The same measure, in the same setting: the result for `NCC(F)(F)C(F)(F)C(F)(F)C(F)(F)C(F)(F)C(F)(F)F` reads “inactive”.
Still for that read-out and setting: the result for `CC(C)C(=O)OCc1ccccc1` reads “inactive”; that for `CO[Si](C)(CCC(F)(F)C(F)(F)C(F)(F)C(F)(F)C(F)(F)C(F)(F)F)OC`, “inactive”.
For `CCCCCCCCCc1ccc(OCCO)cc1`, the AC50 (in general, the concentration at which the activity in the assay is half-maximal) was 23.1 µM (active).
For the molecule `FC(F)(F)C(F)(F)C(F)(F)C(F)(F)C(F)(F)C(F)(F)C(F)(F)CCI`, the result was inactive.
With `C[Si](C)O[Si](C)C`, the result was inactive.
Regarding `Cc1cnccn1`, the result was inactive.
The same measure, in the same setting: the entry for `NCC(F)(F)C(F)(F)C(F)(F)C(F)(F)C(F)(F)C(F)(F)C(F)(F)C(F)(F)F` is “inactive”.
As to `OCC(F)(F)C(F)(F)C(F)(F)CO`, the result was inactive.
On the same count and under the same terms, the result for `CN(C)C(C)(C)CO` reads “inactive”; that for `Nc1cc([N+](=O)[O-])cc(Cl)c1O`, “inactive”.
For `CCCCCCCCCCCCC[N+](C)(C)Cc1ccccc1`, the outcome was inactive.
Consider `OCCCc1cccnc1`, for which the result was inactive.
Take `O=C(Cl)C(F)(F)C(F)(F)C(F)(F)C(F)(F)C(F)(F)C(F)(F)C(F)(F)F`: the outcome was inactive.
On to `Cc1cc(C)c(O)c(C(C)(C)C)c1`, for which the result was inactive.
Still for that read-out and setting: the result for `CCC(=O)OC(C)c1ccccc1` (stereo not drawn) reads “inactive”; that for `COc1ccccc1C=O`, “inactive”; that for `O=c1cccc[nH]1`, “inactive”.
Same read-out and setting: the entry for `CCCCCCCCCCCC(=O)Cl` is “inactive”.
For the molecule `CCN=C1C=CC(=C(c2ccc(N(CC)CC)cc2)c2ccc(N(CC)CC)cc2)c2ccccc21`, the concentration at half-maximal activity (AC50) was 2.01 µM (active).
With `NC(=O)C(F)(F)C(F)(F)C(F)(F)F`, the outcome was inactive.
Still for that read-out and setting: the entry for `CC(C)CC=C(C=O)c1ccccc1` is “inactive”; for `OCC(F)(F)C(F)(F)C(F)(F)C(F)(F)C(F)(F)C(F)(F)C(F)(F)C(F)(F)CO` it is “inactive”.
Still for that read-out and setting: the result for `F[Si-2](F)(F)(F)(F)F` reads “inactive”; that for `NC(=O)C(F)(F)C(F)(F)C(F)(F)C(F)F`, “inactive”.
The same measure, in the same setting: the result for `O=C(O)C(F)(F)OC(F)(F)C(F)(F)OC(F)(F)C(F)(F)OC(F)(F)F` reads “inactive”; that for `CCCCC(CC)COC(=O)c1ccc(N(C)C)cc1` (stereo not drawn), “inactive”; that for `CCCCCCCCCCCCCC[P+](CCCC)(CCCC)CCCC`, “inactive”.
For `C=CCOC(=O)CC(C)C`, the outcome was inactive.
As for `O=C=Nc1cccc2c(N=C=O)cccc12`, the outcome was inactive.
With `CC(O)C#CC(C)O` (stereo not drawn), the AC50 was 185 µM (active).
As to `CCOCN(C(=O)CS(=O)(=O)O)c1c(C)cccc1CC`, the outcome was inactive.
